Measurements reported in PubChem BioAssay AID1845224 (National Center for Advancing Translational Sciences (NCATS), 2023).
Inconclusive results are not listed. Entries that show only a call come without a potency. Calls of active or inactive are those of the source. Calls come from the whole dose curve; as a rule, active = well fitted curve in the direction sought with a large enough effect; inconclusive = small, poorly fitted or top-dose-only effect, or another doubt; inactive = no such curve, though single readings can be large or run the other way.
Potency is the fitted concentration of half-maximal effect.

The molecules below were run on NanoLuc luciferase (engineered Oplophorus gracilirostris luciferase) (assay: Confirmatory Nanoluciferase (NLuc) qHTS assay for identification of artifact compounds.). Settings: secreted NLuc in S16 cell medium, luminescence, 5 min; series mostly up to 39 µM.
Description: PI: Alexander Tropsha Ph.D. UNC Eshelman School of Pharmacy University of North Carolina, Chapel Hill, North Carolina Hits from high-throughput screening (HTS) of chemical libraries are often false positives due to their interference with the assay detection technology. In response to this problem, we generated the largest publicly available library of chemical liabilities and developed a free webtool to predict HTS artifacts, both of which are described herein. More specifically, we generated, curated, and integrated HTS datasets for thiol reactivity, redox activity, and luciferase (firefly and nano) activity. Using these curated datasets, we developed and validated several Quantitative Structure-Interference Relationship (QSIR) models to predict nuisance behavior. […] These models were employed for virtual profiling of the National Center for Advancing Translational Science's (NCATS) in-house library, and 256 compounds for each assay were selected for the experimental validation of nuisance behavior. The BA for these external predictions ranged from 58 to 78% for compounds within the applicability domains of the models. […] The models developed in this study, along with aggregation models previously developed by our group (SCAM Detective) were implemented in "Liability Predictor," an online tool which may be used as part of chemical library design or for triaging HTS hits. Both the models and the curated datasets are publicly available at https://liability.mml.unc.edu/.
PROTOCOL TABLE SEQUENCE No. (e.g., 1, 2, 3, etc.); PARAMETER (e.g., Cells, Incubation, Reagent, etc.); VALUE; DESCRIPTION. 1; Reagent; 2 uL; Nanoluciferase media. 2; Compounds and control; 16 nL; Kalypsis pin tool (Wako USA) equipped with a 1536-well pin head. 3; Incubation; 15 min. 4; Reagent; 2 uL; Luciferase enzyme. 5; Incubation; 5 min. 6; Detection; Luminescence, ViewLux microplate reader. NOTES (numbers refer to Sequence numbers above) 1. Medium was collected from the culture flasks of NLuc-expressing S16 cells (80% confluent) prior to cell plating, filtered through a 0.22um filter, and frozen at -20C prior to use. Media was diluted (1:55) and 2 uL was dispensed into all wells of a 1536-well assay plate (solid-bottom white plate; Greiner Bio One, Monroe, NC). 2. A Wako Pin-tool (Wako Automation, Richmond, VA) was used to transfer 16 nL of compounds (consisting of 7-plates in qHTS format, final concentration range 18.3 nM to 114 uM) or control Cilnidipine (final concentration range 623 nM to 80 uM). 3. 15 min. incubation at room temperature protected from light. 4. 2 uL of NLuc substrate (1:100 in Nano-Glo luciferase buffer; Nano-Glo luminescence assay, Promega, Madison, WI) was dispensed for a final assay volume of 4 uL. 5. Plates were centrifuged (121xg, 15 seconds) and incubated for 5 minutes. 6. Samples were read for luminescence on a ViewLux CCD imager (PerkinElmer). Data were normalized to no-enzyme (0% activity) and no-inhibitor (DMSO; 100%) controls and the resulting percent inhibition data were fitted to a 4-parameter Hill equation using NCATS in-house software.
With COc1cc(=O)n2c(c1C(=O)N(C)Cc1nonc1C)CCN(C(=O)C1C(C)(C)C1(C)C)CC2 the Potency was “inactive”.
In the case of C[C@H]1CC[C@@H]2[C@@H](C)[C@H]3C(CC4C5CC=C6CC(O[C@@H]7O[C@H](CO)C(O[C@@H]8O[C@@H](C)[C@H](O)[C@@H](O)[C@H]8O)[C@H](O)[C@H]7O[C@@H]7O[C@@H](C)[C@H](O)[C@@H](O)[C@H]7O)CC[C@]6(C)C5CC[C@@]43C)N2C1 (some centres undefined), the Potency is reported as “inactive”.
CC(=O)O[C@H]1[C@H]2[C@@H](OC(=O)Cc3ccccc3)[C@@H](C)C[C@]2(OC(C)=O)C(=O)/C(C)=C/[C@@H]2[C@H](CC[C@@]13CO3)C2(C)C was tested, and the Potency was “inactive”.
In the case of C[C@@H]1C[C@@H]2[C@H]([C@H]3C=C(COC(=O)c4ccccc4)[C@@H](O)[C@]4(O)[C@@H](O)C(OC(=O)c5ccccc5)=C[C@@]14C3=O)C2(C)C, the Potency is reported as “inactive”.
With CC(=O)O[C@H]1C2[C@@H](OC(=O)Cc3ccccc3)[C@@H](C)C[C@]2(OC(C)=O)C(=O)/C(C)=C/[C@@H]2[C@H](CC[C@@]13CO3)C2(C)C (some centres undefined) the Potency was “inactive”.
For O=P1(N(CCCl)CCCl)NC(OO)CCO1 (centres undefined), the Potency was “inactive”.
For CC(C)(O)[C@@H]1[C@H]2OC(=O)[C@@H]1[C@]1(O)C[C@H]3O[C@]34C(=O)O[C@H]2[C@]14C, the Potency was “inactive”.
For COc1cccc2c1C(=O)c1c(O)c3c(c(O)c1C2=O)CC(O)(C(C)=O)CC3OC1CC(NCc2ccc(CNC3CC(OC4CC(O)(C(C)=O)Cc5c(O)c6c(c(O)c54)C(=O)c4c(OC)cccc4C6=O)OC(C)C3O)cc2)C(O)C(C)O1 (centres undefined), the Potency was 15.4 µM (active).
In the case of CC1=C[C@H]2[C@]3(O)C(C=C(CO)C[C@]2(O)C1=O)[C@@H]1C(C)(C)[C@]1(O)[C@H](O)[C@H]3C (some centres undefined), the Potency is reported as “inactive”.
